For 65 compounds, relative growth results are on record in the supplement of paper PMC9446081.

The whole screen tested about 39,000 compounds, of which about 220 (0.56%) showed activity. The full list was thinned out, with actives kept by preference. Unmarked numbers belong to inactive results.
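Further: Wild-type cells incubated without shaking, value is the mean of two biological replicates.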

For the assay, the system named is Escherichia coli K-12 BW25113. The experiment in a line: relative growth (OD600 normalised to plate interquartile mean) (fraction); higher = less growth inhibition, active = 0.2 or less. The settings on record: 50 µM; LB; incubation time: overnight (16-24 h).
Regarding `C/C=C\C1=C(C(=O)O)N2C(=O)[C@H](NC(=O)[C@@H](N)c3ccc(O)cc3)[C@@H]2SC1`, the relative growth was 0.912.

As to `COc1ccc(S(=O)(=O)Nc2ccc3c(c2)C(=O)N([C@H](C)CO)C[C@H](C)[C@H](CN(C)C(=O)Nc2ccccc2)OCCCC[C@@H](C)O3)cc1`, the relative growth is 0.996.

Consider `COc1ccc(-c2cnc3c(c2)C(=O)N([C@H](C)CO)C[C@H](C)[C@@H](CN(C)S(=O)(=O)c2ccc(OC)cc2)O3)cc1`, for which the relative growth was 1. As for `C[C@H](CO)N1C[C@H](C)[C@@H](CN(C)Cc2ccc(C(=O)O)cc2)OCCCC[C@H](C)Oc2ccc(NC(=O)Nc3ccc4c(c3)OCO4)cc2C1=O`, the relative growth was 0.95. For `Cc1ccc(S(=O)(=O)N(C)C[C@H]2Oc3cc(C#Cc4ccncc4)ccc3S(=O)(=O)N([C@@H](C)CO)C[C@H]2C)cc1` the value was 1.04; for `Nc1ncn([C@@H]2C[C@H](O)[C@@H](CO)O2)c(=O)n1`, 0.907; for `OC[C@H]1O[C@H](n2nnc3ccccc32)[C@@H](O)[C@@H](O)[C@@H]1O`, 0.989. For the compound `O=C(C[C@@H]1CC[C@H](NC(=O)c2cnccn2)[C@@H](CO)O1)NCc1ccccc1F`, the relative growth was 0.993.

As to `O=P(O)(O)CN(CCN(CP(=O)(O)O)CP(=O)(O)O)CP(=O)(O)O`, the relative growth was 0.926.

On to `CC(C)(ON=C(C(=O)NC1C(=O)N2C(C(=O)[O-])=C(C[n+]3ccccc3)CSC12)c1csc(N)n1)C(=O)O` (stereo not given), for which the relative growth is 0.0511 (active). As for `C[C@@H]1CN([C@@H](C)CO)C(=O)c2cc(NC(=O)C3CCCCC3)ccc2O[C@@H]1CN(C)C(=O)Nc1cccc2ccccc12`, the relative growth is 1.01. The value for `Cc1noc(C)c1S(=O)(=O)N(C)C[C@@H]1OCCCC[C@H](C)Oc2ccc(NC(=O)Nc3ccc(F)cc3)cc2C(=O)N([C@H](C)CO)C[C@@H]1C` was 1; that for `Cc1ccc(S(=O)(=O)N(C)C[C@@H]2OCCCC[C@H](C)Oc3ccc(NC(=O)Nc4ccc(F)cc4)cc3C(=O)N([C@H](C)CO)C[C@H]2C)cc1` was 0.983; that for `Cc1noc(C)c1S(=O)(=O)Nc1ccc2c(c1)CC(=O)N([C@H](C)CO)C[C@@H](C)[C@H](CN(C)C(=O)NC(C)C)O2` was 1.03. As for `CC1(C)S[C@@H]2[C@H](NC(=O)[C@H](N)c3ccc(O)cc3)C(=O)N2[C@H]1C(=O)O`, the relative growth is 0.516. The value for `C[C@H](CO)N1C[C@H](C)[C@@H](CN(C)C(=O)c2cnccn2)Oc2cc(Br)ccc2S1(=O)=O` was 0.986; that for `C[C@@H]1CN([C@H](C)CO)C(=O)CCCn2cc(nn2)CO[C@@H]1CN(C)Cc1ccc2c(c1)OCCN2C` was 1.02; that for `CN(C)C1C(O)=C(C(N)=O)C(=O)C2(O)C(O)=C3C(=O)c4c(O)ccc(Cl)c4C(O)C3CC12.Cl` (stereo not given) was 0.0565 (active). `CCCN(C)C[C@@H]1OCCCC[C@H](C)Oc2ccc(NC(=O)CCC(F)(F)F)cc2C(=O)N([C@@H](C)CO)C[C@@H]1C`: the relative growth is 1. For `Oc1c(Cl)cc(Cl)c(Cl)c1Cc1c(O)c(Cl)cc(Cl)c1Cl` the value was 0.0546 (active). For `C[C@@H]1CN([C@@H](C)CO)S(=O)(=O)c2ccc(Br)cc2O[C@@H]1CN(C)S(=O)(=O)c1ccc(F)cc1` the value was 1.04; for `N[C@@H]1[C@H]2CN(c3nc4c(cc3F)c(=O)c(C(=O)O)cn4-c3ccc(F)cc3F)C[C@@H]12`, 0.0389 (active); for `C[C@@H]1CN([C@H](C)CO)C(=O)c2cc(NS(=O)(=O)c3ccc(F)cc3)ccc2O[C@H]1CN(C)S(=O)(=O)c1cn(C)cn1`, 1.04.

In the case of `C[C@H](CO)N1C[C@H](C)[C@H](CN(C)Cc2ccc3c(c2)OCO3)OCCCC[C@H](C)Oc2ccc(NS(=O)(=O)c3ccc(F)cc3)cc2C1=O`, the relative growth is 0.995.

As to `C[C@H]1CN([C@@H](C)CO)C(=O)c2cc(NS(=O)(=O)c3cn(C)cn3)ccc2O[C@H]1CN(C)Cc1ccc(C(=O)Nc2ccccc2N)cc1`, the relative growth was 1.04. The value for `NC(=O)NN=Cc1ccc([N+](=O)[O-])o1` was 0.0474 (active); that for `C[C@@H]1CN([C@@H](C)CO)C(=O)c2cc(NS(=O)(=O)c3ccc(F)cc3)ccc2O[C@@H](C)CCCCO[C@H]1CN(C)Cc1ccccc1` was 0.979; that for `O=c1[nH]c(=O)n([C@@H]2C[C@@H](O)[C@@H](CO)O2)cc1F` was 0.0303 (active). The value for `CCCCNc1ccccc1` was 0.996; that for `Cl.O=C(O)c1cn(-c2ccc(F)cc2)c2cc(N3CCNCC3)c(F)cc2c1=O` was 0.0456 (active). With `Cc1ccc(S(=O)(=O)Nc2ccc3c(c2)C(=O)N([C@H](C)CO)C[C@H](C)[C@@H](CN(C)C(=O)C2CCCCC2)OCCCC[C@H](C)O3)cc1`, the relative growth is 0.998. Turning to `CN(C)c1ccc(O)c2c1C[C@H]1C[C@H]3[C@H](N(C)C)C(=O)C(C(N)=O)=C(O)[C@@]3(O)C(=O)[C@H]1C2=O`, the relative growth is 0.184 (active).

`C[C@H](CO)N1C[C@H](C)[C@H](CN(C)Cc2ccccc2)Oc2c(NC(=O)Nc3cccc4ccccc34)cccc2C1=O`: the relative growth is 1.

`COc1ccc2c3c([nH]c2c1)[C@H](CO)N(C[C@]13CN(C1)C(=O)Cc1cccnc1)S(=O)(=O)c1ccc(cc1)C`: the relative growth is 0.987. For `C[C@@H]1CN([C@H](C)CO)C(=O)c2cccc(NS(=O)(=O)c3cn(C)cn3)c2O[C@@H]1CN(C)CC1CCCCC1` the value was 0.98. The value for `C[C@@H]1CCCCO[C@H](CN(C)Cc2ccc(C(F)(F)F)cc2)[C@H](C)CN([C@H](C)CO)C(=O)c2cc(NS(=O)(=O)c3ccc(F)cc3)ccc2O1` was 1.02.

Turning to `COc1ccc(CN(C)C[C@@H]2Oc3c(NC(=O)c4cc(C)nn4C)cccc3C(=O)N([C@@H](C)CO)C[C@H]2C)cc1`, the relative growth was 0.957. The value for `COc1c(N2CC3CCCNC3C2)c(F)cc2c(=O)c(C(=O)O)cn(C3CC3)c12.Cl` (stereo not given) was 0.0459 (active); that for `COc1ccc(S(=O)(=O)N2C[C@H](O)COC[C@@H]3O[C@@H](CC(=O)NCCCN4CCOCC4)CC[C@H]32)cc1` was 0.999. The value for `CN1C=C(C(=O)OCCS(C)(=O)=O)C(C(=O)OCCS(C)(=O)=O)=CC(c2ccc(CO)cc2)=C[C@@H]1C1CC1` was 1.02. On to `Cc1cc(O)c(C(=O)NC(C(=O)NC2C(=O)N3C(C(=O)O)=C(CSc4nnnn4C)CSC23)c2ccc(O)cc2)cn1` (stereo not given), for which the relative growth is 0.0416 (active). The value for `COc1ccc(NC(=O)Nc2ccc3c(c2)C(=O)N([C@H](C)CO)C[C@@H](C)[C@@H](CN(C)S(=O)(=O)c2cccs2)OCCCC[C@@H](C)O3)cc1` was 1.02; that for `CN1CCN(c2c(F)cc3c(=O)c(C(=O)O)cn4c3c2SCC4)CC1` was 0.0436 (active). For `CO[C@@H]1CN(C)C(=O)c2ccc(NS(C)(=O)=O)cc2OC[C@H](C)N(S(C)(=O)=O)C[C@H]1C` the value was 0.991; for `CC(C)NC(=O)Nc1ccc2c(c1)C(=O)N([C@H](C)CO)C[C@H](C)[C@@H](CN(C)CC1CCCCC1)OCCCC[C@@H](C)O2`, 0.975; for `Cc1ccc2c(c1)[C@](C)(O)CCS2`, 1.01. For `Cc1cc(C(=O)Nc2cccc3c2O[C@@H](CN(C)S(=O)(=O)c2ccccc2)[C@H](C)CN([C@@H](C)CO)C3=O)n(C)n1` the value was 1.01; for `Cc1noc(C)c1NC(=O)Nc1ccc2c(c1)C(=O)N([C@@H](C)CO)C[C@@H](C)[C@H](CN(C)S(=O)(=O)c1ccc(F)cc1)OCCCC[C@H](C)O2`, 1.03. With `O=c1[nH]cc(F)c(=O)[nH]1`, the relative growth was 0.196 (active). For `CC(C)NC(=O)Nc1ccc2c(c1)C(=O)N([C@H](C)CO)C[C@H](C)[C@H](CN(C)CC1CCCCC1)OCCCC[C@@H](C)O2` the value was 0.955. Consider `COc1ccc(C#Cc2ccc3c(c2)O[C@@H](CN(C)C(C)=O)[C@@H](C)CN([C@@H](C)CO)S3(=O)=O)cc1`, for which the relative growth is 1.03. As to `O=C(O)c1cccc(-c2ccco2)c1`, the relative growth is 1.01. The value for `CCC1OC(=O)C(C)C(OC2CC(C)(OC)C(O)C(C)O2)C(C)C(OC2OC(C)CC(N(C)C)C2O)C(C)(O)CC(C)CN(C)C(C)C(O)C1(C)O` (stereo not given) was 0.0435 (active); that for `C[C@@H]1CN([C@@H](C)CO)C(=O)c2cccc(NC(=O)C3CCOCC3)c2O[C@@H]1CN(C)C(=O)Nc1ccc2c(c1)OCO2` was 1.01. For `Cn1cnc(S(=O)(=O)N2C[C@@H](O)COC[C@H]3O[C@@H](CC(=O)N4CCN(c5ccccc5)CC4)CC[C@@H]32)c1` the value was 1.02; for `Cc1cn([C@H]2C[C@H](O)[C@@H](CO)O2)c(=O)[nH]c1=O`, 1.03. For `Clc1nc(-c2ccccn2)nc2scc(-c3ccccc3)c12` the value was 0.979; for `C[C@@H]1CN([C@@H](C)CO)C(=O)Cc2cc(NC(=O)Nc3ccccc3)ccc2O[C@@H]1CN(C)Cc1ccc(Oc2ccccc2)cc1`, 0.967; for `Cn1c(=O)oc2cc(S(=O)(=O)N3CCC[C@H](C(=O)NN4CCOCC4)C3)ccc21`, 0.99.

For `C[C@H](CO)N1C[C@H](C)[C@@H](CN(C)Cc2cccc(F)c2)Oc2cc(C#CC3CC3)ccc2S1(=O)=O`, the relative growth was 1.04. For `Cc1ccc(NC(=O)C[C@@H](N)C(=O)O)cc1` the value was 1.01; for `C[C@@H]1CN([C@@H](C)CO)C(=O)c2cc(NC(=O)Nc3ccc4c(c3)OCO4)ccc2O[C@@H](C)CCCCO[C@@H]1CN(C)C(=O)NC1CCCCC1`, 1.04.

`Nc1c2ccccc2nc2ccccc12`: the relative growth is 0.0461 (active). Take `CN[C@H]1[C@@H](O[C@H]2[C@@H](O[C@H]3[C@@H](O)[C@@H](O)[C@@H](NC(=N)N)[C@@H](O)[C@@H]3NC(=N)N)O[C@@H](C)[C@@]2(O)C=O)O[C@@H](CO)[C@@H](O)[C@@H]1O.CN[C@H]1[C@@H](O[C@H]2[C@@H](O[C@H]3[C@@H](O)[C@@H](O)[C@@H](NC(=N)N)[C@@H](O)[C@@H]3NC(=N)N)O[C@@H](C)[C@@]2(O)C=O)O[C@@H](CO)[C@@H](O)[C@@H]1O.O=S(=O)(O)O.O=S(=O)(O)O.O=S(=O)(O)O`: the relative growth was 0.372.

As for `CN(C)CCCNC(=O)C[C@H]1CC[C@H]2[C@@H](COC[C@@H](O)CN2C(=O)c2cc(Cl)cc(Cl)c2)O1`, the relative growth is 0.968.
